# According to PubChem BioAssay (NCI):
# “And” between values parts separate entries of the source, which are not always exact repeats. Identical values can stand only once. Compounds without any hit were thinned out: in the full panel of roughly 79,000, 15% have a hit. A number with no mark means an inactive call. The source made the active and inactive calls. No stated cut-off is given here; in the data, active means growth inhibition above about 70%; inactive means the rest.
# Columns and labels:
# [1] = NCI Yeast Anticancer Drug Screen. Data for the rad50 strain (AID 155);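 further: 0% = growth of vehicle-only cultures of the same strain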; conditions: S. cerevisiae rad50 strain growth inhibition, stronger effect = higher value; at 50.0 µM unless noted
# Summary of the method: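 Relative growth inhibition (compound vs vehicle) was measured in yeast with a defined repair-gene alteration.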
# [2] = NCI Yeast Anticancer Drug Screen. Data for the mec2-1 strain (AID 157); conditions: S. cerevisiae mec2-1 strain, stronger effect = higher value; at 50.0 µM unless noted
# Summary of the method: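 Compounds were applied to mec2-1 yeast cells. Their growth was then compared with that of vehicle-treated cultures to give growth inhibition.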
# [3] = NCI Yeast Anticancer Drug Screen. Data for the sgs1 mgt1 strain (AID 161);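 further: 0% = growth of cultures given vehicle only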; conditions: S. cerevisiae sgs1 mgt1 strain, stronger effect = higher value; at 50.0 µM unless noted
# Summary of the method: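 Compounds are added to genetically altered yeast, and growth is compared with cultures given vehicle alone to give percent inhibition.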
# [4] = NCI Yeast Anticancer Drug Screen. Data for the cln2 rad14 strain (AID 165);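 further: 0% = growth equal to vehicle treated cultures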; conditions: S. cerevisiae cln2 rad14 strain, stronger effect = higher value; at 50.0 µM unless noted
# Summary of the method: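 Strain: cln2 rad14 yeast, altered in cell cycle control and DNA damage repair. Read-out: growth inhibition vs vehicle.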
# [5] = NCI Yeast Anticancer Drug Screen. Data for the bub3 strain (AID 167); conditions: S. cerevisiae bub3 mutant strain, stronger effect = higher value; at 50.0 µM unless noted
# Summary of the method: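 Screening used yeast with an engineered genetic alteration affecting cell cycle control. Compound-exposed cultures were compared with vehicle cultures, and reduced growth was taken as inhibition.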
# [6] = NCI Yeast Anticancer Drug Screen. Data for the mlh1 rad18 strain (AID 175); conditions: S. cerevisiae mlh1 rad18 strain growth inhibition, stronger effect = higher value; at 50.0 µM unless noted
# Summary of the method: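 A repair-deficient yeast strain is exposed to test compound, and growth is scored relative to vehicle-treated controls.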
SMILES,growth inhibition [1],growth inhibition [2],growth inhibition [3],growth inhibition [4],growth inhibition [5],growth inhibition [6]
CN1CCCC1CCN (centres undefined),0.15%,-10.8%,-13.8%,-1%,3.9%,6.15%
CNS(=O)(=O)c1ccc(C)c(C)c1,-0.5%,-13.9%,4.4%,-10.7%,23.1%,12.7%
N=C(N)SCc1ccc(Oc2ccc(CSC(=N)N)cc2)cc1,0.4%,1.45%,-4.5%,0.5%,-2.4%,15.3%
C[n+]1cccc(C#N)c1,6.55% and 5.2%,4.6% and -7.45%,-0.95% and 0.4%,-14.8% and -21.6%,2.3% and -6.65%,-0.5% and 10.1%
NC(=S)N/N=C1/CN(c2ccc(Cl)c(Cl)c2)CC(=O)C1c1nc2ccccc2s1 (centres undefined),49.1%,28.6%,53%,26.1%,-0.65%,52.2%
CC[N+]1(CN2CCCCC2)CCCCC1,18.5%,-2.8%,4%,-7.4%,-22.6%,37.6%
CC1=C(CCC(=O)O)c2cc3nc(cc4[nH]c(cc5[nH]c(cc1n2)c(C)c5C1CC1C(=O)O)c(C)c4C1CC1C(=O)O)C(C)=C3CCC(=O)O (centres undefined),0.35%,22.4%,30.3%,-0.6%,13.2%,25.1%
N=C(N)c1ccc(NC(=S)Nc2ccc(C(=N)N)cc2)cc1,43.1%,21.3%,32.1%,7.35%,16.4%,31.8%
CC1NC(=O)OC12CCCCC2 (centres undefined),16.4%,-3.55%,-2.95%,-27.6%,-7.5%,-30.4%
O=C(c1ccccc1)c1cccc(C(=O)c2ccccc2)c1,-2.1%,-11.3%,-12.9%,4.65%,7.35%,-16.6%
CCN(CC)CCN(C(=O)C(C)(C)C)c1ccccc1N,-30.8%,-27.9%,-17.1%,-18.6%,-19.1%,-4%
O=S(=O)(O)c1cc(N=[N+]([O-])c2ccc(N=Nc3ccccc3)cc2S(=O)(=O)O)ccc1/C=C/c1ccc(N=[N+]([O-])c2ccc(N=Nc3ccccc3)cc2S(=O)(=O)O)cc1S(=O)(=O)O,28.6%,11.9%,9.8%,7.15%,0.8%,50.4%
O=CNC1c2ccccc2CCc2ccccc21,-1.15%,-12.9%,-11.4%,-2.45%,-22.6%,-5.85%
Nc1ccc(S(=O)[O-])cc1.Nc1ccc(S(=O)[O-])cc1.[Zn+2],-19.2%,-19.9%,-6.15%,-26.5%,1%,-15.6%
COC(=O)C(CCSc1ccccc1)C(=O)OC,0.85%,-4.45%,20.1%,12.1%,28.2%,-3.1%
COc1cc2cnc(-c3ccccc3)c(O)c2cc1OC,12.3%,-5.25%,12%,1.3%,40.1%,-6.55%
CN1CCC(O)CC1,7.6%,-23.4%,-11.3%,-0.35%,6.35%,-3%
O=C(OCC1OCOC2C(COC(=O)c3ccccc3)OCOC12)c1ccccc1 (centres undefined),9.05%,4.35%,8.05%,4.8%,13.7%,15.7%
O=Cc1c2cnc(c1O)CSCc1ccc(cc1)CSC2,9.55%,8.45%,9.35%,-11.7%,-2.9%,23.5%
FC(F)(F)c1ccc2nc(NCc3ccccc3)c(-c3ccccc3)nc2c1,3.85%,15.6%,24.6%,-6.25%,26.9%,35.8%

SMILES,growth inhibition [1],growth inhibition [2],growth inhibition [3],growth inhibition [4],growth inhibition [5],growth inhibition [6]
Cc1ccc(O)cc1N(C)C,-18.4%,-3.95%,-12.7%,-35%,-6.25%,-3.65%
C#CCN(N=O)C(=O)NCCCCC(NC(=O)OCc1ccccc1)C(=O)OCc1ccccc1 (centres undefined),-6.65%,-8.15%,-26.6%,-4.5%,10.3%,-24.9%
COc1cc(N=C=S)ccc1NC(=O)c1cc(Br)cc(Br)c1O,55.9%,39.4%,46.6%,31.2%,1.15%,45%
CC(C)C1CO[C@]2(C)CCC(=O)N12 (some centres undefined),4.6%,11.9%,-2.6%,13.8%,6.3%,9.95%
CC(=O)OC[C@H](O)[C@@]1(O)CC[C@H]2[C@@H]3CCC4=CC(=O)C=C[C@]4(C)[C@H]3[C@@H](O)C[C@@]21C,33.2%,14.9%,23.9%,1.15%,41.6%,27%
COC1CC(OC2CCC3(C)C(CCC45CCC(C6=CC(=O)OC6)C(C)(CCC43)C5=O)C2)OC(C)C1O (centres undefined),22.4%,-11.7%,2.6%,17.6%,12.8%,-17.9%
Cc1[nH]c2c(C)ccc(C)c2c(=O)c1Br,-1.65%,10%,-1%,-16.7%,-1.7%,3.2%
C=CC(=O)OCCOCCCC,8.75%,5.4%,-4.7%,-21.9%,-15.1%,4.85%
NC(N)=NS(=O)(=O)c1ccc(NCc2c3ccccc3nc3ccccc23)cc1,41.2%,26.9%,38.4%,6.75%,46.5%,38.1%
CCOC(=O)c1sc(C(=O)O)cc1-c1cccs1,3.9%,9.65%,11.5%,-5.6%,-10.6%,15%
COc1cc(C(=O)NNC(=O)c2ccc(Cl)c(Cl)c2)cc(OC)c1OC,24.4%,33.9%,20.5%,18.4%,33.3%,34.9%
CC(=O)Oc1cccc2c1C(=O)c1c(OC(C)=O)cc(C)cc1C2=O,10.8%,5.35%,1.85%,-0.85%,-41%,-15.6%
C=C1CC(CCCC2CC(=C)C(=O)O2)OC1=O (centres undefined),5.8%,12.9%,-4.1%,-50.7%,-11.2%,6.15%
O=C(c1ccc(-c2ccccc2)cc1)C(O)c1ccc(-c2ccccc2)cc1 (centres undefined),7.55%,0.4%,2.65%,-5.35%,1.2%,4.65%
N#CC1=C(N)OC(C2CC2)=C(C#N)C1c1ccco1 (centres undefined),-9.75%,-14.1%,-11.1%,4.45%,-24.8%,-11.9%
CC[C@H](CC[C@@H](C)[C@H]1CC[C@H]2[C@@H]3CC=C4C[C@@H](O)CC[C@]4(C)[C@H]3CC[C@]12C)C(C)C,26.8% and -6.4%,-4.1% and -11.6%,26.6% and -12.2%,15.9% and 7.85%,5.95% and -13.2%,13.1% and -3.05%
CC(=O)O[C@@H]1C(=O)C=C(C)[C@@H]2[C@@H](OC(=O)C=C(C)C)[C@H]3OC(=O)C[C@H]4[C@@H](C)[C@@H](O)[C@]5(O)OC[C@]34[C@H]5[C@@]12C,87.4% (active),71.5% (active),71.8% (active),88.5% (active),79.5% (active),91.8% (active)
O=S(=O)(O)c1cc(O)c(S(=O)(=O)O)cc1O,-12.2%,13.9%,1.7%,-3.6%,1.4%,-8.6%
O=C(O)CNC(=O)CNC(=O)CNC(=O)C(CSC(c1ccccc1)(c1ccccc1)c1ccccc1)NC(=O)OCc1ccccc1 (centres undefined),20.4%,4.5%,-13.7%,22.1%,10.7%,4.9%
